# Sampled rows, rich in hits. Any-hit rate of the full collection: about 5.7%.
# DAX1 inh-1: inhibits human nuclear receptor DAX1. 0.99% of 340,000 active. inhibition, % at 6.75 µM. P51843. HEK293 Gal4-DAX1 luciferase reporter, luminescence;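 active = inhibition above the mean over all tested compounds plus 3 SD, cut at about 4.2% in these data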;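 also: inhibition shows as a rise in luminescence from relieved DAX1 repression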
# Target sequence (P51843 207-470 limits assumed): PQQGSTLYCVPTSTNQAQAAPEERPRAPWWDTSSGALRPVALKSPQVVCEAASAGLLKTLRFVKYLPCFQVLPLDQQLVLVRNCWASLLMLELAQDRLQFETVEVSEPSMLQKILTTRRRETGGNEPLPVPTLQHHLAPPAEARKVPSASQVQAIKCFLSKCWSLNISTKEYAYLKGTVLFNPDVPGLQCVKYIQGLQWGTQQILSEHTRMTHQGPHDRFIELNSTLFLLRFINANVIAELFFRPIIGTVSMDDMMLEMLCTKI
# hcDAF12 agonist: activators of H. contortus DAF-12 nuclear receptor | 1.4% of 370,000 active | activation, % at 6.8 µM | HEK293 hcDAF-12 lit1-tk-luc reporter, luminescence; 0% DMSO, 100% Δ7-dafachronic acid;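 active = activation above the mean of all tested compounds plus 3 SD, cut at about 5.5% in these data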
# DAX1 inh-2: DAX1 (NR0B1) inhibition, primary screen; HEK293T StAR-luciferase reporter, SF-1/DAX-1 repression relief; inhibition, % at 6.8 µM; 1.1% of 370,000 active;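 active = inhibition above the mean over all tested compounds plus 3 SD, cut at about 3.6% in these data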;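 also: higher inhibition means more luminescence from relief of DAX-1 repression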
# ssDAF-12 act: activators of S. stercoralis DAF-12 nuclear receptor. HEK293 ssDAF-12/GRIP1 lit1-tk-luc reporter, luminescence; % of 3 µM dafachronic acid response. activation, % at 6.8 µM. 1% of 370,000 active;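 active = activation above the mean over all tested compounds plus 3 SD, cut at about 0.9% in these data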
# AHR activator: activators of human aryl hydrocarbon receptor; P35869; AHR-responsive luciferase reporter cells, luminescence; activation, % at 5 µM; 2.5% of 320,000 active; in the data active = activation above about 47%
# hgDAF12 agonist: hgDAF-12 agonism, primary luciferase screen | HEK293 GAL4-hgDAF12 UAS-luciferase reporter, agonist luminescence; normalized to butyrate control | activation, % at 6.8 µM | 1.8% of 370,000 active;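 active = activation above a cutoff set at the mean of all screened compounds plus 3 SD, cut at about 10% in these data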
# A number is an active result; i = inactive; nt = not tested or not shown.
SMILES,DAX1 inh-1,hcDAF12 agonist,DAX1 inh-2,ssDAF-12 act,AHR activator,hgDAF12 agonist
CCOc1ccccc1Nc1ncnc2ccc(Br)cc12,i,i,i,i,76.0,i
COc1cc(OC)cc(C(=O)Nc2cccc3cccnc23)c1,i,i,i,i,50,i
CCCCCC(=O)Nc1nc(C)c(-c2csc(Nc3ccc(Cl)cc3)n2)s1,i,i,i,i,65,i
CN(C)c1ccc(/C=N/NC(=O)c2sccc2-n2cccc2)cc1,i,i,i,i,72,11
Cc1ccc(NC(=O)Nc2cccs2)nc1,i,i,i,i,i,i
COc1cc(OC)cc(C(=O)Nc2cccnc2)c1,i,i,i,i,59,i
CCCCOc1ncnc2c1[nH]c1ccccc12,i,i,i,i,50.0,i
Cc1cc(C(=O)CSc2nnc(C3CC3)n2C2CC2)c(C)n1C(C)C,i,i,i,i,i,i
Clc1nc(-c2ccccc2)c2ccccc2n1,i,i,i,i,i,i
CCOc1cc(N(CC)CC)ccc1/C=C(/C#N)c1nc2ccccc2[nH]1,6.5,i,i,i,i,i
O=C1CC(NCCc2ccccc2)C(=O)N1CCc1ccccc1 (stereo unspecified),i,i,i,i,i,i
O=C(Nc1cccc(-c2nc3cccnc3s2)c1)c1ccc(Cl)nc1,i,i,i,i,68,i
COc1ccc(Cl)cc1NC(=O)NCc1ccc2c(c1)OCO2,i,i,i,i,75.7,i
COc1ccc(-c2nnc(SCC(=O)N3CCOCC3)o2)cc1OC,i,i,i,i,i,i
Cc1ccc(NC(=O)c2sc3nc(CCl)[nH]c(=O)c3c2C)c(C)c1,i,i,3.7,i,nt,i
Clc1ccc2c(c1)[C@H]1OCC[C@H]1[C@@H](c1ccco1)N2,i,i,i,i,i,i
COc1ccc(C2NC(=O)NC(C)=C2C(=O)OCC2CCCCC2)cc1OC (stereo unspecified),i,i,i,i,i,i
O=C(N/N=C/c1ccccc1[N+](=O)[O-])c1cnccn1,4.3,i,i,i,i,i
COc1ccc(C(=O)NCCN(C)C)c2nc3ccccc3cc12,i,5.8,i,i,nt,i
Cc1ccccc1N(C(=O)c1csnn1)C(C(=O)NC1CCCC1)c1ccncc1 (stereo unspecified),i,i,i,i,i,i
O=C(Nc1ccc(Cl)cc1)N1CCc2ccccc2C1,i,i,i,i,63,i
O=C1CC(SC2=NCCS2)C(=O)N1c1ccc(Cl)cc1 (stereo unspecified),i,i,i,1.4,i,i
COc1ccc2c(c1)CC/C(=C\c1ccc(OC)c(Cn3cccn3)c1)C2=O,i,i,i,i,i,i
Cc1ccc(NC(=O)Cc2nc(CSc3nnc(-c4ccc5c(c4)OCO5)o3)cs2)cc1,i,i,i,i,50,i
CC(Cl)C(=O)N1CCC(C(=O)NC2CCCc3ccccc32)CC1 (stereo unspecified),nt,i,i,i,nt,i
SMILES,DAX1 inh-1,hcDAF12 agonist,DAX1 inh-2,ssDAF-12 act,AHR activator,hgDAF12 agonist
Nc1ccccc1SCC(=O)Nc1nccs1,i,i,i,i,i,i
CCN1CCN(C(=S)c2ccc(Br)cc2)CC1,i,i,i,i,i,i
c1ccc(COCc2ccccc2)cc1,nt,i,i,i,nt,i
COC(=O)C1=C(C)N(C)C(=NCc2cccc(C(F)(F)F)c2)NC1c1ccccc1C(F)(F)F (stereo unspecified),nt,i,i,i,nt,i
Cc1cc(NC(=O)c2ccccc2Cl)no1,i,i,i,i,i,i
Cc1ccc2c(c1)/C(=C/c1ccccc1C)C(=O)N2,i,i,i,i,57.0,i
Nc1cc(C(F)(F)F)ccc1-n1cccc1,i,i,i,i,i,i
COc1ccccc1C(C#N)N1N=C(C)CC1c1ccccc1 (stereo unspecified),i,i,i,i,i,i
COc1cccc(-n2nnc3c(=O)n(CC(=O)N4CCC(Cc5ccccc5)CC4)cnc32)c1,i,i,i,1.2,i,i
O=C(O)C/C(=C\c1ccc(Cl)cc1)c1nc2ccccc2o1,nt,i,i,i,i,i
CN(C)c1ccc(CNC(=O)C2Cc3c(-c4ccccc4Oc4ccccc4)ccnc3O2)cc1 (stereo unspecified),nt,i,i,i,nt,i
O=C(NCCc1ccccc1)C(=O)NCC1CCCN1S(=O)(=O)c1cccs1 (stereo unspecified),i,i,i,i,i,i

# Assay outcomes deposited in PubChem BioAssay by The Scripps Research Institute Molecular Screening Center.
